KLF5 inhibitor: kruppel-like factor 5 inhibition | AID 1700 | DLD-1 KLF5 promoter-luciferase reporter, luminescence | 0.23% of 290,000 active | inhibition, % at 5 µM;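 active = inhibition above a per-plate limit of that plate's mean compound inhibition plus 3 SD, cut at about 60% in these data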;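 note: 0% = DMSO wells and 100% = LY294002 at 200 µM; higher means less KLF5 promoter-driven luciferase light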
aSyn 5UTR inh: MLPCN primary screen, SNCA 5' untranslated region. AID 1813. inhibition, % (tested at 7.5 µM). alpha-synuclein 5'UTR reporter, inhibitor activity. 0.82% of 300,000 active; in the data active = inhibition above about 60%; inconclusive = no clear call, values can overlap the other calls;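 note: H4 neuroglioblastoma cells stably carrying SNCA 5'UTR luciferase fusion; 0% = DMSO wells and 100% = positive control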
IEC-6 cytotox: kills IEC-6 intestinal cells in KLF5 counter-screen. IEC-6 cytotoxicity, luminescence viability. inhibition, % at 5 µM. 0.78% of 290,000 active. AID 1825; in the data active = inhibition above about 22%;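 note: 0% = plate median of test compound wells and 100% = cytotoxic reference compound wells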
APP transl inh: APP translation inhibition; inhibition, % at 2 µM; 0.82% of 190,000 active; SH-SY5Y APP 5'UTR-luciferase reporter, luminescence;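 active = inhibition above a set limit, derived from the sample mean plus 3 SD, cut at about 45% in these data; inconclusive = one replicate passes the limit while the other fails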
BaF3 tox: counter-screen for JAK2V617F inhibitors: parental Ba/F3 viability inhibitors | CellTiter-Glo ATP luminescence | inhibition, % at 5.6 µM | 1.1% of 220,000 active;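 active = inhibition above a per-campaign cutoff, the mean inhibition of all tested compounds plus 3 SD, cut at about 27% in these data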;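 note: 0% = DMSO wells and 100% = JAK Inhibitor I control wells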
Ba/F3 V617F tox: loss of viability in JAK2V617F-driven Ba/F3 cells; Ba/F3 EpoR-JAK2V617F viability, ATP luminescence; inhibition, % at 5.6 µM; 1.1% of 220,000 active;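 active = inhibition above the campaign mean plus 3 SD over all tested compounds, cut at about 24% in these data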;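 note: cytokine-independent growth of Ba/F3 cells driven by EpoR plus mutant JAK2; 0% = DMSO-treated cells and 100% = JAK inhibitor I control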
* marks the source's active call; other numbers are inactive results; ? = inconclusive; . = no result given; ! = not confirmed by another sample. In the library only some 2.2% were active in any assay of this set; here they are far more common.

SMILES	KLF5 inhibitor	aSyn 5UTR inh	IEC-6 cytotox	APP transl inh	BaF3 tox	Ba/F3 V617F tox
Cn1nc(-c2ccc(OCC(=O)N3CCN(Cc4ccccc4)CC3)cc2)c2ccccc2c1=O	-46	1	5	-17	39*!	1
CCCCCCCCCCCCCCCC[N+](C)(C)C	.	98*	.	.	.	.
CC(=O)C1C2c3ccccc3O[C@@]1(C)N=c1s/c(=C/c3ccoc3)c(=O)n12 (stereo not given in full)	3	-2	-1	6	4	-1
O=c1[nH]c(=O)n(-c2ccc(F)cc2)c(O)c1C=Nc1ccccc1N1CCCC1	1	-1	-2	-2	38*	5
CC(C)N1CC=C(c2c[nH]c3ccccc23)CC1	-3	0	-4	3	65*	87*
CC(=O)c1c(C)n(C2CCCCC2)c2ccc(O)cc12	-10	18	0	31	-1	4
COC(=O)C1=C(c2cc3ccccc3o2)C[C@@H]2CC[C@H]1N2C(=O)N1CCCCC1	.	66*	.	.	.	.
O=C(NC1(C(F)(F)F)Oc2ccc(Cl)cc2O1)N1CCC2(CC1)OCCO2 (stereo not given)	-11	-73	4	48*	20	44*
Cc1ccc(-c2nc3ccccc3c(=O)n2-c2cccc(O)c2)cc1	-24	10	-2	6	7	6
Cc1cc(C)[n+](C2C3CC4CC(C3)CC2C4)o1 (stereo not given)	23	12	-3	0	66*	68*
COc1ccc(-c2nn(CCC#N)cc2C(=O)NCc2ccccc2)cc1[N+](=O)[O-]	-35	-9	1	.	.	.
O=C(CNC(=O)OCc1ccccc1)Nc1ccc(Br)cc1C(=O)c1ccccc1Cl	-28	21	5	4	9	3
CCN(CC)C(=O)c1ccc(NC(=O)Nc2ccccc2F)cc1	35	?	28*	-121	43*	43*
CCCCOC(=O)c1ccc(NC(=O)c2c(O)[nH]c(=O)[nH]c2=O)cc1	.	-5	.	.	.	.
CC[n+]1c(/C=C/N(C)c2ccccc2)sc2ccc(Cl)cc21	-7	-12	16	13	72*	80*
O=c1[nH]c(=O)n(Cc2ccc(F)cc2)c(O)c1/C=N/Nc1ccccc1	-6	-10	-4	.	2	0
Cc1nc2cc(-c3ccc(Cl)cc3)nn2c(C)c1CCC(=O)N1CCC2(CC1)OCCO2	-21	.	0	50*	4	0
Cc1nc2c(-c3ccccc3)c(C)nn2c(C)c1CCC(=O)N1CCC2(CC1)OCCO2	-6	28	1	-13	1	1
O=[N+]([O-])c1ccccc1-c1cc(-c2ccccc2)cc(-c2ccccc2)[n+]1Cc1ccccc1Cl	.	64*	.	.	.	.
O=c1c2ccccc2nc(CSc2ncnc3nc[nH]c23)n1-c1ccccc1	4	20	10	-6	32*	9
CCC[N+]12CCC(CC1)C(=C(c1ccccc1)c1ccccc1)C2	-7	6	-6	18	36*	18
CCCCn1c(O)c(C=Nc2c(C)n(C)n(-c3ccccc3)c2=O)c(=O)[nH]c1=O	-28	-16	4	-2	-1	0
CN1CCN(Cc2cn(C)c3ccccc23)CC1CCO (stereo not given)	-30	15	2	.	.	.
N=c1c2c(n(Cc3ccc(Cl)cc3Cl)c3c1CCC3)CCCC2	13	8	14	2	70*	92*
CC1C(c2cccs2)=[N+]([O-])C(C)(C(=O)c2ccc(F)cc2)N1O (stereo not given)	-35	19	-1	-8	-2	0
SMILES	KLF5 inhibitor	aSyn 5UTR inh	IEC-6 cytotox	APP transl inh	BaF3 tox	Ba/F3 V617F tox
CC(C(=O)c1c[nH]c2ccccc12)N1CCc2ccccc2C1 (stereo not given)	-4	-6	2	-4	43*	26*
CCN(CC)C1=NC(=[N+](CC)CC)c2ccccc21	9	-21	-1	1	66*	80*
O=C(CCn1nc(-c2ccc(Cl)cc2)ccc1=O)N1CCC2(CC1)OCCO2	-1	16	-8	-13	12	1
Cc1nc2cc(-c3cccc(F)c3)nn2c(C)c1CCC(=O)N1CCC2(CC1)OCCO2	-5	77*	-1	27	-1	-4
CN(C)c1ccc(C(=O)N/N=C/C23CC[C@@H](O)CC2(O)CC[C@@H]2[C@@H]3CCC3(C)C(C4=CC(=O)OC4)CCC23O)cc1 (stereo not given in full)	-43	95*	-4	.	-2	2
CCOc1cccc(CNCCc2c(C)[nH]c3ccc(OC(F)(F)F)cc23)c1O	-4	113*	12	.	.	.
CC1=CC(=C2C(=O)NC(=S)NC2=O)C=C(C(F)(F)F)N1CCc1ccccc1	-36	1	-4	92*	8	-1
Cn1c(NN=O)nc2ccccc21	-37	?	10	75*	4	0
O=c1[nH]sc2cc(F)ccc12	-10	-38	1	6	-1	28*
C[C@H]1O[C@@H](OC2CC[C@]3(C=O)[C@H]4CC[C@]5(C)[C@@H](C6=CC(=O)OC6)CC[C@]5(O)[C@@H]4CC[C@]3(O)C2)CC2OC(C)(C)OC21 (stereo not given in full)	110*	96*	-5	.	.	.
CC1=CC(=C2C(=O)NC(=O)NC2=O)C=C(C(F)(F)F)N1Cc1ccccc1	3	20	2	-1	5	3
Cc1ccc(-n2c(O)c(C=Nc3ccccc3N)c(=O)[nH]c2=O)cc1C	-51	-16	4	-135	4	1
COC(=O)CSC1=NP(=S)(SCC(=O)OC)N2CCCC2=C1C#N (stereo not given)	-9	-7	-3	0	78*	0
COc1ccc(-n2c(C)cc(C(=O)C[N+]34CCN(CC3)CC4)c2C)cc1	7	11	-1	-13	3	2
Cc1cccc(-n2c(O)c(/C=C/C=Nc3ccccc3)c(=O)[nH]c2=O)c1	-1	6	-4	13	7	-1
O=C(Cc1ccccc1)OCCNC(=O)c1cccnc1	-30	-4	2	5	4	2
[N-]=[N+]=CC(=O)OC[C@H](N)C(=O)O	-7	-31	-1	-13	5	-1
CC12CC[C@H]3[C@@H](CCC4(O)C[C@H](O)CCC34/C=N/NC(=O)c3ccccc3Cl)C1(O)CCC2C1=CC(=O)OC1 (stereo not given in full)	-38	8	0	.	-2	-1
CNCCc1c[nH]c2ccccc12	-22	-19	5	2	4	-1
Fc1ccc(C(OCCN2CCN(CCCc3ccccc3)CC2)c2ccc(F)cc2)cc1	.	106*	.	.	.	.
Clc1ccc(C[n+]2c(-c3ccccc3)cc(-c3ccccc3)cc2-c2ccccc2)cc1	.	59	.	.	.	.
Cn1ncnc2c(=O)n(C)c(=O)nc1-2	.	98*	.	.	.	.
CCCCOCCCN1C(C)=CC(=C2C(=O)NC(=S)NC2=O)C=C1C	-19	15	-3	.	-3	-2

Compound activity (PubChem)
